A short description of test [1]: qHTS of pediatric cancer cell lines to identify multiple opportunities for drug repurposing: Primary screen for SK-N-MC cells (AID 1347093). The gist of the method:
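Metabolically active cells were quantified by ATP-dependent luminescence (CellTiter-Glo, 15 min at room temperature) following 48 h treatment. Cells had been plated at 500-1,000 per well and settled for 5 h beforehand.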
(In general: Quantitative high-throughput screening tests each substance at several concentrations.)

Test [2] in a line: qHTS of pediatric cancer cell lines to identify multiple opportunities for drug repurposing: Primary screen for BT-37 cells (AID 1347094). In outline:
(§1)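 Following a 5-hour attachment period, cells at 500-1,000/well received compounds and were cultured for 48 hours. CellTiter-Glo was added and luminescence read to estimate viable, metabolically active cells.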

The nature of test [3]: qHTS of pediatric cancer cell lines to identify multiple opportunities for drug repurposing: Primary screen for NB-EBc1 cells (AID 1347095). In outline:
as §1

Test [4] can be described thus: qHTS of pediatric cancer cell lines to identify multiple opportunities for drug repurposing: Primary screen for U-2 OS cells (AID 1347096). Further: nearly all actives have a fitted effect of over 50% in size. In outline: (§2)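 Viability after 48 h compound treatment at 37C, 500-1,000 cells/well, read as ATP luminescence with CellTiter-Glo. Primary screens used 11-point (MIPE, 0.78 nM-46 µM) or 8-point (NPC, 0.59 nM-46 µM) final concentrations; follow-up screens used 11-point dilutions.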

Test [5] is described as follows: qHTS of pediatric cancer cell lines to identify multiple opportunities for drug repurposing: Primary screen for Saos-2 cells (AID 1347097). Further: nearly all actives have a fitted effect of over 40% in size. The gist of the method: as §1
Test [6] in a line: qHTS of pediatric cancer cell lines to identify multiple opportunities for drug repurposing: Primary screen for SK-N-SH cells (AID 1347098). Further: nearly all actives have a fitted effect of over 65% in size. In outline: (§3)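 Cells (500-1,000/well) rested 5 h, then received compounds for 48 h; metabolically active cells were measured by CellTiter-Glo luminescence. Final concentrations spanned up to 46 µM (MIPE, 11-point) or 0.59 nM-46 µM (NPC, 8-point) in primary screens, 11-point in follow-ups.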

Test [7] can be described thus: qHTS of pediatric cancer cell lines to identify multiple opportunities for drug repurposing: Primary screen for NB1643 cells (AID 1347099). Further: nearly all actives have a fitted effect of over 50% in size. In outline:
as §1

Test [8] can be described thus: qHTS of pediatric cancer cell lines to identify multiple opportunities for drug repurposing: Primary screen for LAN-5 cells (AID 1347100). The gist of the method: as §2
A short description of test [9]: qHTS of pediatric cancer cell lines to identify multiple opportunities for drug repurposing: Primary screen for BT-12 cells (AID 1347101). Further: nearly all actives have a fitted effect of over 25% in size. The gist of the method: as §3
The nature of test [10]: qHTS of pediatric cancer cell lines to identify multiple opportunities for drug repurposing: Primary screen for Rh18 cells (AID 1347102). Further: nearly all actives have a fitted effect of over 65% in size. The gist of the method:
as §2

Test [11] can be described thus: qHTS of pediatric cancer cell lines to identify multiple opportunities for drug repurposing: Primary screen for OHS-50 cells (AID 1347103). Further: nearly all actives have a fitted effect of over 40% in size. The gist of the method:
as §3

Test [12] is described as follows: qHTS of pediatric cancer cell lines to identify multiple opportunities for drug repurposing: Primary screen for RD cells (AID 1347104). Further: nearly all actives have a fitted effect of over 55% in size. The gist of the method:
as §1

The nature of test [13]: qHTS of pediatric cancer cell lines to identify multiple opportunities for drug repurposing: Primary screen for MG 63 (6-TG R) cells (AID 1347105). Further: nearly all actives have a fitted effect of over 50% in size. The gist of the method: as §1
Test [14] is described as follows: qHTS of pediatric cancer cell lines to identify multiple opportunities for drug repurposing: Primary screen for control Hh wild type fibroblast cells (AID 1347106). Further: nearly all actives have a fitted effect of over 55% in size. In outline: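 Cells (500-1,000/well) in growth media were settled 5 h at 37 degrees C, then given compounds for 48 h. Viability was read as CellTiter-Glo luminescence. Primary runs used MIPE at 11 points (0.78 nM-46 µM) and NPC at 8 points (0.59 nM-46 µM); follow-ups used 11 points.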

Test [15] can be described thus: qHTS of pediatric cancer cell lines to identify multiple opportunities for drug repurposing: Primary screen for Rh30 cells (AID 1347107). Further: nearly all actives have a fitted effect of over 75% in size. In outline: as §2
The nature of test [16]: qHTS of pediatric cancer cell lines to identify multiple opportunities for drug repurposing: Primary screen for Rh41 cells (AID 1347108). Further: nearly all actives have a fitted effect of over 70% in size. The gist of the method: as §1
The nature of test [17]: qHTS of pediatric cancer cell lines to identify multiple opportunities for drug repurposing: Confirmatory screen for NB1643 cells (AID 1347109). Further: nearly all actives have a fitted effect of over 45% in size. The gist of the method:
as §2

A short description of test [18]: qHTS of pediatric cancer cell lines to identify multiple opportunities for drug repurposing: Confirmatory screen for A673 cells (AID 1347110). Further: nearly all actives have a fitted effect of over 65% in size. The gist of the method: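 Viability was read as ATP luminescence (CellTiter-Glo) after 48 h of compound exposure at 37 C in A673 cells seeded at 500-1,000/well. Titrations reached 46 uM final, with 11 points in the confirmatory screen. Concentration-response curves were fitted directly.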

A short description of test [19]: qHTS of pediatric cancer cell lines to identify multiple opportunities for drug repurposing: Confirmatory screen for SK-N-MC cells (AID 1347111).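 Further: cells exposed to compound for 48 h before the readout; nearly all actives have a fitted effect of over 70% in size.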 In outline: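 SK-N-MC cells at 500-1,000 cells/well in growth media were pre-incubated 5 h, then exposed to compounds at 11-point dilutions for 48 h at 37 degrees C, 5% CO2. Viability was read as CellTiter-Glo luminescence.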

Inconclusive results are not listed. Unmarked numbers belong to inactive results. Active and inactive are the calls of the source. The call rests on the fitted dose curve; in most records, active means well fitted curve in the direction sought with a large enough effect; inconclusive means small, poorly fitted or top-dose-only effect, or another doubt; inactive means no such curve, though single readings can be large; an effect the other way counts as inactive or inconclusive. Starred links: 1 amine or outer side, 2 acyl side, 3 side chain; linkers in the order of their positions; H or OH if unused. Positions of bridges follow the written chain, without caps; N, C: chain ends. Non-standard residues stand in square brackets, D forms with d. Residues, ends and D or L forms follow the SMILES beside them. Chains are numbered I, II in the order given. Actinocin(9to1) = Cc1c2oc3c(C)ccc(C(=O)[*:1])c3nc-2c(C(=O)[*:2])c(N)c1=O; NMeV = CN[CH](C(=O)O)C(C)C; Sar = CNCC(=O)O
Potency means the concentration at half of the fitted maximal effect.

For the compound `C=C(C)[C@@H]1CC[C@]2(C)CC[C@]3(C)[C@H](CC[C@@H]4[C@@]5(C)CC[C@H](O)C(C)(C)[C@H]5CC[C@]43C)[C@@H]12`, the Potency entry in [1], in test [2], in test [3], in test [4], in test [5] and in [6] was “inactive” in each case. The Potency result in [7], in [8], in [9], in test [10], in test [11] and in test [12] was “inactive” throughout. Further, the Potency entry in test [13], in [14], in test [15] and in test [16] was “inactive” each time.

As for `COc1ccc(S(=O)(=O)Nc2cccnc2Nc2ccc(O)cc2)cc1`, the Potency was 0.296 µM (active) in test [1]; 0.344 µM (active) in [2]; 0.0166 µM (active) in test [3]; 0.235 µM (active) in test [5]; 0.0469 µM (active) in test [8]; 0.432 µM (active) in test [9]. Further, the Potency in test [11] was 0.306 µM (active); in test [16] it was 0.187 µM (active); in test [17], 0.522 µM (active); in test [18], 0.928 µM (active); in test [19], 2.61 µM (active). For the same compound, the Potency result in [7], in [10] and in [15] was “inactive” in each case.

As to `Cc1c2oc3c(C)ccc(C(=O)NC4C(=O)NC(C(C)C)C(=O)N5CCCC5C(=O)N(C)CC(=O)N(C)C(C(C)C)C(=O)OC4C)c3nc-2c(C(=O)NC2C(=O)NC(C(C)C)C(=O)N3CCCC3C(=O)N(C)CC(=O)N(C)C(C(C)C)C(=O)OC2C)c(N)c1=O` (stereo unspecified) (I: TVP[Sar][NMeV] / II: TVP[Sar][NMeV]; ester I:1-I:C, II:1-II:C; linker I:N-II:N via Actinocin(9to1); configuration not given here), the Potency in test [1], in test [2], in test [4], in test [5], in test [6] and in [9] was 0.001 µM (active) in each case. Also, the Potency is 1.87 µM (active) in [10]; 0.001 µM (active) in [11]; 0.001 µM (active) in test [12]; 0.001 µM (active) in test [16]; 0.0147 µM (active) in test [18]; 0.0074 µM (active) in test [19]. For the same compound, the Potency entry in [3], in [15] and in test [17] was “inactive” in each case.

For `NC[C@H]1O[C@H](O[C@H]2[C@@H](O)[C@@H](O[C@H]3O[C@H](CO)[C@@H](O)[C@H](N)[C@@H]3O)[C@H](N)C[C@@H]2N)[C@H](N)C[C@H]1O`, the Potency entry in test [1], in test [3], in test [4], in test [5], in [6] and in test [7] was “inactive” throughout. Also, the Potency entry in test [8], in test [9], in [10], in test [11], in [12] and in [14] was “inactive” in each case. In addition, the Potency entry in test [15] and in test [16] was “inactive” throughout.

As to `NC(=NCCCCCCN=C(N)N=C(N)Nc1ccc(Cl)cc1)N=C(N)Nc1ccc(Cl)cc1`, the Potency in [1] is 2.09 µM (active); in [3], 26.4 µM (active); in test [5], 18.7 µM (active); in [6] it was 21.5 µM (active); in [7], 5.26 µM (active); in [9], 13.7 µM (active). Also, the Potency is 20.9 µM (active) in test [10]; 11.8 µM (active) in [12]; 14.8 µM (active) in [13]; 8.33 µM (active) in test [14]; 4.69 µM (active) in test [15]. Also, the Potency result in [4] is “inactive”.

Turning to `CC(Cc1ccc(O)c(O)c1)(NN)C(=O)O` (stereo unspecified), the Potency entry in [4], in test [5], in test [6], in test [9], in test [10] and in test [11] was “inactive” throughout. The Potency entry in [13] and in test [14] was “inactive” in each case.

On to `CC(=O)C1=C(O)C=C2Oc3c(C(C)=O)c(O)c(C)c(O)c3C2(C)C1=O` (stereo unspecified), for which the Potency in test [2] was 1.37 µM (active); in [5], 1.48 µM (active); in test [9] it was 1.72 µM (active); in test [11], 1.72 µM (active). Also, the Potency result in test [4], in test [6], in [14], in test [15] and in test [16] was “inactive” in each case.

Regarding `CC(=O)O[C@H]1C[C@@H]2CC[C@H]3[C@H]4C[C@H]([N+]5(C)CCCCC5)[C@@H](OC(C)=O)[C@@]4(C)CC[C@@H]3[C@@]2(C)C[C@H]1N1CCCCC1`, the Potency result in test [2], in test [3], in [4], in test [5], in test [6] and in test [7] was “inactive” in each case. Besides, the Potency result in test [8], in test [11], in test [12], in test [13] and in [14] was “inactive” throughout. Further, the Potency in test [19] was 3.29 µM (active).

As to `COC(=O)[C@@H]1[C@H]2C[C@@H]3c4[nH]c5ccccc5c4CCN3C[C@@H]2CC[C@@H]1O`, the Potency entry in [3], in test [5], in test [6], in test [8], in test [9] and in test [10] was “inactive” throughout. For the same compound, the Potency entry in test [12], in test [13], in [14], in test [15], in test [16] and in test [17] was “inactive” in each case. The Potency entry in [18] and in test [19] was “inactive” in each case.

In the case of `CC(N[C@H]1CCCC[C@H]1NC(=O)c1ccc(Cl)cc1)c1cccc2ccccc12` (stereo partly specified), the Potency in [1] is 0.0209 µM (active); in test [5], 0.0662 µM (active); in test [6], 4.82 µM (active); in [7] it was 0.418 µM (active); in [8], 2.96 µM (active); in test [9], 1.37 µM (active). Besides, the Potency in test [11] is 6.11 µM (active); in test [12], 2.64 µM (active); in [17], 20.8 µM (active); in [18], 16.5 µM (active); in [19] it was 2.61 µM (active). The Potency entry in test [4], in test [14] and in test [15] was “inactive” each time.

Turning to `CC[C@H]1OC(=O)[C@H](C)[C@@H](O[C@H]2C[C@@](C)(OC)[C@@H](O)[C@H](C)O2)[C@H](C)[C@@H](O[C@@H]2O[C@@H](C)C[C@H](N(C)C)[C@@H]2O)[C@](C)(O)C[C@@H](C)C(=O)[C@H](C)[C@@H](O)[C@]1(C)O`, the Potency entry in test [2], in test [3], in test [4], in test [5], in [6] and in test [7] was “inactive” in each case. Moreover, the Potency result in test [8], in test [9], in test [10], in test [12], in [13] and in test [14] was “inactive” in each case. In test [15], the Potency entry was “inactive”.

For the origin of these results see PubChem BioAssay (NCATS).
